Measurements from PubChem BioAssay (NCATS).
Results filed as inconclusive are left out. Active and inactive are the calls of the source. Unless noted, the call rests on the fitted dose curve; in most records, active means well fitted curve in the direction sought with a large enough effect; inconclusive means small, poorly fitted or top-dose-only effect, or another doubt; inactive means no such curve, though single readings can be large; an effect the other way counts as inactive or inconclusive.

Legend:
[1] = molecular target: Alpha-galactosidase A (Homo sapiens) (UniProt P06280); experiment: Counterscreen for Glucocerebrosidase Inhibitors: qHTS Assay for Human alpha-Galactosidase at pH 4.5 (AID 992)
In short: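 Each compound is preincubated briefly with 2 nM enzyme before substrate addition (80 uM); plates then sit 20 min at ambient temperature, are quenched with 1M NaOH/1M glycine, and read fluorometrically.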

[2] = molecular target: alpha-glucosidase (Oryza sativa, rice) (UniProt Q653V4); experiment: Counterscreen for Glucocerebrosidase Inhibitors: qHTS Assay for Rice alpha-Glucosidase at pH 5.0 (AID 997)
In short: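 Endpoint fluorogenic assay at pH 5.0: compounds (0.7 nM to 77 uM) titrated against 4 nM rice enzyme and 400 uM 4-MU-alpha-glucoside for 20 min at room temperature; NaOH/glycine stop, read ex 365/em 440 nm, Hill-fitted AC50.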

[3] = Validation of Assay for Modulators of Lamin A Splicing (AID 1459; active means well fitted curve in the direction sought with a large enough effect in the signal ratio; the % refers to the signal ratio;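 further: cells exposed to compound for two days before reading; ratio rise marks activators and ratio drop marks inhibitors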)
In short: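 Dual-reporter HeLa S3 line (lamin A-EGFP minigene, DsRed2) treated with compounds 48 hrs, 0.5% DMSO final. Endpoint: EGFP/DsRed2 total intensity ratio from laser-scanning microplate cytometry.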

[4] = molecular target: DNA repair nuclease/redox regulator APEX1 (Homo sapiens) (UniProt P27695); experiment: qHTS Validation Assay for Inhibitors of the Human Apurinic/apyrimidinic Endonuclease 1 (APE1) (AID 1705; further: potency means the concentration at half of the fitted maximal effect)
In short: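 Substrate: 50 nM final fluorophore/quencher THF-abasic duplex. Enzyme preincubated with compounds 15 min, RT. Progress derived from fluorescence difference, third minus first kinetic read.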

[5] = Counterscreen for APE1 Inhibitors: Fluorescent Dye Displacement Validation Assay (AID 1707)
In short: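 Loss of Thiazole Orange fluorescence marks promiscuous DNA binders. The dye (250 nM) is mixed with 50 nM abasic-site dsDNA in pH7.5 Tris buffer containing MgCl2, then compounds are added and emission is read once.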

[6] = qHTS for differential inhibitors of proliferation of Plasmodium falciparum line 7G8 (AID 1815);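 further: parasite growth measured after three days of incubation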; further: potency means the concentration at half of the fitted maximal effect
[7] = qHTS for differential inhibitors of proliferation of Plasmodium falciparum line GB4 (AID 1816); conditions: Potency: Plasmodium falciparum GB4 proliferation inhibition;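 further: parasite growth measured after 72 h incubation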; further: potency means the concentration at half of the fitted maximal effect
[8] = qHTS for differential inhibitors of proliferation of Plasmodium falciparum line 3D7 (AID 1876); further: potency means the concentration at half of the fitted maximal effect
[9] = molecular target: Endonuclease 4 (Escherichia coli (strain K12)) (UniProt P0A6C1); experiment: Counterscreen for APE1 Inhibitors: qHTS Validation Assay for Inhibitors of Endonuclease IV (AID 1708)
In short: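 Conditions: 2 nM enzyme, 50 nM TAMRA/BHQ-2 substrate, pH 7.5 Tris buffer with 2 mM MgCl2, RT. Compound preincubation 15 min; readout three fluorescence reads 60 s apart, third-minus-first.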

Measured: Potency

Sequence of DNA repair nuclease/redox regulator APEX1 (Homo sapiens) (P27695 whole entry, looked up): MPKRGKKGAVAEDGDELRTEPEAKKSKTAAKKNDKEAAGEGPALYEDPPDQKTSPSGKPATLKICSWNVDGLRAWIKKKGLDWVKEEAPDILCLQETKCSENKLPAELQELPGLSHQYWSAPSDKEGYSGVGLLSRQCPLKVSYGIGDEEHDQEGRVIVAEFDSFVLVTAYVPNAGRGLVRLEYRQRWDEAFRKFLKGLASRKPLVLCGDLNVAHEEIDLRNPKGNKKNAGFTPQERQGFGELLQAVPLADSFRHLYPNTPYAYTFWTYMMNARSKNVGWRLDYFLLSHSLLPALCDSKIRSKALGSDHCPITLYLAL
Sequence of Alpha-galactosidase A (Homo sapiens) (P06280 whole entry, looked up): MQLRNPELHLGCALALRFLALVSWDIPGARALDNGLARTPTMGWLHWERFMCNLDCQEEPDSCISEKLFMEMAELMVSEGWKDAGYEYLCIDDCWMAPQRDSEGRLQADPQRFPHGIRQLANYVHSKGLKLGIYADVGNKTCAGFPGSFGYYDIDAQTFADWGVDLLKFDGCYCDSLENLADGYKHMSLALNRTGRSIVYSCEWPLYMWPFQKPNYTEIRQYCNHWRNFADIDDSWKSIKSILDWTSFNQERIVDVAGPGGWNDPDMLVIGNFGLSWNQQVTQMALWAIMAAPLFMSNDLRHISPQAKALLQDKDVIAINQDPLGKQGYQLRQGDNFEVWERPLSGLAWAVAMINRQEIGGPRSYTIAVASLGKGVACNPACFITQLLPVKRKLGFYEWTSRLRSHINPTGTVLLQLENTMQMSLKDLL

Cc1nc2c(OCc3ccccc3)cccn2c1CC#N
inactive: [1] | [2] | [3] | [4] | [5] | [6] | [7] | [8]

O=C1NC(=O)c2cc(Nc3ccccc3)c(Nc3ccccc3)cc21
active: [6] 8.91 µM | [7] 10 µM | [8] 12.6 µM
inactive: [2] | [3] | [4] | [5]

Cc1cccc(C2CN(C)CCc3c2cc(O)c(O)c3Cl)c1 (stereo not drawn)
active: [6] 7.94 µM | [7] 8.91 µM | [8] 8.91 µM
inactive: [3] | [4] | [5]

c1ccc2c(c1)CC(N1CCN(c3cccc4c3OCCO4)CC1)C2
active: [8] 12.6 µM
inactive: [2] | [3] | [4] | [5]

COC(=O)[C@H](NC(=O)c1cc(-c2ccccc2)nc2ccccc12)c1ccccc1
active: [6] 11.2 µM
inactive: [1] | [2] | [3] | [4] | [5] | [8]

CC(N)(C(=O)O)c1ccc(C(=O)O)cc1 (stereo not drawn)
inactive: [3] | [4] | [5] | [6] | [7] | [8]

NCC(O)(CS(=O)(=O)O)c1ccc(Cl)cc1 (stereo not drawn)
inactive: [3] | [4] | [5] | [6] | [7] | [8]

Cn1c(=O)c2[nH]c(-c3ccc(S(=O)(=O)O)cc3)nc2n(C)c1=O
inactive: [1] | [2] | [3] | [4] | [9]

CNc1ncnc2c1ncn2[C@H]1C[C@H](OP(=O)(O)O)[C@@H](COP(=O)(O)O)O1
inactive: [3] | [4] | [5] | [6] | [7] | [8]

COc1ccccc1N1CCN(CCCCN2C(=O)c3ccccc3C2=O)CC1
active: [8] 12.6 µM
inactive: [1] | [2] | [3] | [4] | [5] | [6]

CO/N=C(\C(=O)N[C@@H]1C(=O)N2C(C(=O)O)=C(CSc3nc(=O)c(O)nn3C)CSC12)c1csc(N)n1 (stereo partly drawn)
active: [4] 2.24 µM
inactive: [3] | [5] | [6] | [7] | [8]

O=C(OCCN1CCOCC1)C1(c2ccccc2)CCCCC1
inactive: [1] | [2] | [3] | [4] | [5]
active: [7] 10 µM

Cn1cc(C(=O)OCC2CCN(CCNS(C)(=O)=O)CC2)c2ccccc21
inactive: [1] | [2] | [3] | [4] | [5]
active: [6] 10 µM

Nc1ccc(-c2ccc3ccccc3n2)cc1
inactive: [1] | [2] | [3] | [4] | [5]

CCCN(CCc1ccccc1)C1CCc2c(O)cccc2C1 (stereo not drawn)
inactive: [3] | [4] | [5]
active: [6] 1.12 µM | [7] 0.891 µM | [8] 3.16 µM

COc1cc(N)c(Cl)cc1C(=O)OCCN1CCCCC1
inactive: [1] | [2] | [3] | [4] | [5] | [8]

N[C@@H](Cc1ccc(O)c(I)c1)C(=O)O
inactive: [1] | [2] | [3] | [4] | [5] | [6] | [7] | [8]

Cn1ccnc1
inactive: [1] | [2] | [3] | [4] | [5] | [6] | [7] | [8]

N[C@H]1CONC1=O
inactive: [3] | [4] | [5] | [6] | [7] | [8]

C#CC(N)CCC(=O)O (stereo not drawn)
inactive: [3] | [4] | [5] | [6] | [7] | [8]

O=c1[nH]c2cc(Cl)ccc2c(O)c1-c1ccc(Oc2ccccc2)cc1
inactive: [1] | [2] | [3] | [4] | [5] | [6] | [8]

N[C@H](C(=O)O)[C@H]1C[C@@H]1C(=O)O
inactive: [3] | [5] | [6] | [7] | [8]
active: [4] 39.8 µM

OC1(c2ccc(Cl)cc2)CCN(Cc2c[nH]c3ccccc23)CC1
inactive: [1] | [2] | [3] | [4] | [5]

O=S(=O)(c1cccc2c(Cl)cccc12)N1CCCNCC1
active: [6] 5.01 µM | [7] 3.16 µM | [8] 14.1 µM
inactive: [2] | [3] | [4] | [5]

CCCOC(=O)c1c(-c2ccccc2)nc(CC)c(C(=O)SCC)c1CCC
inactive: [1] | [2] | [3] | [4] | [5]
active: [6] 12.6 µM | [7] 11.2 µM

N#C/C(=C\c1ccc(O)c(O)c1)C(=O)NCCCNC(=O)/C(C#N)=C/c1ccc(O)c(O)c1
inactive: [1] | [2] | [3] | [4]

CCCCCCN(CCCCCC)C(=O)Cc1c(-c2ccc(F)cc2)[nH]c2ccccc12
inactive: [1] | [2] | [3] | [4] | [5]
active: [6] 5.01 µM | [7] 3.98 µM | [8] 5.01 µM

O=C(O)c1cc(=O)cc(C(=O)O)[nH]1
inactive: [1] | [2] | [3] | [4] | [5] | [6] | [7] | [8]
